Screening results (PubChem)
Rab9 promoter act = activators of Rab9 promoter | Huh7 Rab9 promoter-luciferase reporter, luminescence, 24 h | Potency, µM (titrated, usually from 9.22 µM), inactives show top-dose activation, negative = inhibition, most hits filed as activators | actives 2.8% (n = 320,000) | AID 485297; also: % of control where 0% means no effect; nearly all actives have a fitted effect of over 60% in size
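Stable Rab9-luc Huh7, 1500 cells/well, 2 h settle; cmpd in DMSO, 24 h, 37 °C/5% CO2; luciferase reagent 10 min RT; luminescence.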
ELG1 DNA repair = ELG1-dependent DNA repair inhibition | HEK293T ELG1-luciferase reporter, luminescence, 16 h; DNA damage induced by 5-fluorouridine | Potency, µM (top dose mostly 46.1 µM), for inactives: at the highest dose activity change, negative = inhibition, actives largely listed as inhibitors | actives 2.3% (n = 330,000); also: % is scaled to controls: 0 for no effect and ±100 for the full control effect; nearly all actives have a fitted effect of over 55% in size
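Cells (2,000 per well) received 5-fluorouridine plus test compound or DMSO and were incubated 16 hr at 37 °C, 5% CO2. Luciferase activity was read by luminescence 30 min after ONE-Glo addition; signal suppression marked inhibition of damage-induced ELG1 function.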
ELG1 genotoxic = inducers of genotoxicity in HEK293T ELG1-luciferase cells; HEK293T ELG1-luciferase reporter, luminescence, 16 h; Potency, µM (top dose mostly 46 µM), for inactives: at the top dose activity change, positive = activation, hits mostly activators; actives 1.3% (n = 330,000); AID 504466; also: % of control where 0% means no effect; nearly all actives have a fitted effect of over 60% in size
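Genotoxic stress is detected as increased luminescence from luciferase-tagged ELG1 in HEK293T cells, measured with ONE-Glo after a 16 hr treatment at 37 °C.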
NPC1 promoter act = activates the NPC1 promoter; Huh7 NPC1 promoter luciferase reporter, 24 h; Potency, µM (series often up to 9.22 µM), for the others: at the top dose activation, actives largely listed as activators; actives 2.4% (n = 320,000); AID 485313; also: % of control where 0% means no effect; nearly all actives have a fitted effect of over 60% in size
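Compounds in DMSO were transferred onto Huh7 NPC1-luciferase reporter cells pre-incubated 2 h; after 24 h at 37 °C, Amplite reagent was dispensed and luminescence recorded 10 min later.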
SMN2 splice up = SMN2 splice variant enhancement; HEK293 SMN2-luciferase splicing reporter, luminescence, 30-36 h; AID 1458; actives 2.8% (n = 210,000); Potency, µM (titrated, usually from 46.1 µM), for inactives: at the highest dose activity change, positive = activation, most hits filed as activators; also: % of control where 0% means no effect; nearly all actives have a fitted effect of over 55% in size
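qHTS luciferase splicing reporter: luminescence rises when SMN2 exon 7 is included in transfected HEK293 cells. Compound exposure lasted 30-36 h at 37C, with 4.5 mM final sodium butyrate as control, followed by a ONE-Glo read.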
FLuc counter = firefly luciferase modulation, counter-screen for miR-21 project; Potency, µM (highest dose often 57.5 µM), without a hit: top-dose activity change, negative = inhibition, actives largely listed as inhibitors; AID 588342; actives 6.9% (n = 360,000); purified FLuc, Km substrates, luminescence inhibition; P08659;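 also: plate controls were vehicle for no effect and reference inhibitor for full effect; nearly all actives have a fitted effect of over 55% in size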
Target sequence (P08659 whole entry, looked up): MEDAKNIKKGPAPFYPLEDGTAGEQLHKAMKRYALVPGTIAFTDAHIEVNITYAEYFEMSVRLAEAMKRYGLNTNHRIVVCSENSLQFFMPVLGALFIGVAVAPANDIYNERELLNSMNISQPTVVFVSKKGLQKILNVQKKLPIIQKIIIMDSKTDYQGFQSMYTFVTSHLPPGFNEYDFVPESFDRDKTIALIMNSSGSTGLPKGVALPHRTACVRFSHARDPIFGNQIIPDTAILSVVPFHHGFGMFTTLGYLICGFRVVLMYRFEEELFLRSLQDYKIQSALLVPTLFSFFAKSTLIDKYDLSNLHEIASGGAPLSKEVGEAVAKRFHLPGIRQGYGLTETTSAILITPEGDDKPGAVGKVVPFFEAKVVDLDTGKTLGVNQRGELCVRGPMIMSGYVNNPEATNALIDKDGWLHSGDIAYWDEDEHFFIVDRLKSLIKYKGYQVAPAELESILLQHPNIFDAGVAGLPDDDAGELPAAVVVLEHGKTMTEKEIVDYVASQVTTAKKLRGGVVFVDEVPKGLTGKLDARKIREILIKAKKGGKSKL
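Purified P. pyralis luciferase, 10 nM final, with Km-level 10 uM D-luciferin and 10 uM ATP in 50 mM Tris acetate pH 7.5, 10 mM Mg acetate, 0.01% Tween-20, 0.05% BSA; 6-point qHTS titration about 60 µM downward; luminescence read.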
* = called active by the depositor; ? = inconclusive; / = not tested or not shown; [ ] = remark or other dose. Only some compounds are listed: those with a hit (about 9.2% of all), similar ones and a draw of the others. Calls follow the shape of the dose curve; as a rule, active = well fitted curve in the direction sought with a large enough effect; inconclusive = small, poorly fitted or top-dose-only effect, or another doubt; inactive = no such curve, though single readings can be large; an effect the other way counts as inactive or inconclusive. Potency is read from the fitted curve at half-maximal effect.

SMILES	Rab9 promoter act	ELG1 DNA repair	ELG1 genotoxic	NPC1 promoter act	SMN2 splice up	FLuc counter
O=C(c1ccncc1)N1CCC2(CC1)CN(c1ccccn1)C2	/	/	/	/	-19%	/
COc1cccc(C(=O)O/N=C(\N)c2ccc([N+](=O)[O-])cc2)c1	29%	?	17%	8%	-1%	2.4µM*
COc1ccc(-c2cc(C(=O)NNC(=O)c3csc(N4CCOCC4)n3)c3ccccc3n2)cc1OC	5%	?	-26%	0%	/	9.5µM*
CCOC(=O)C1CCCN(C(=O)c2ccc(Cl)c(S(=O)(=O)N3CCCCCC3)c2)C1 (stereo not drawn)	-12%	10µM*	-14%	-12%	/	-6%
COc1ccc(NS(=O)(=O)CC(C)C)c(OC)c1	0%	3%	0%	-3%	12%	4%
CCc1noc(C)c1C(=O)Nc1nc2c(C)cc(C)cc2s1	-4%	24%	22%	-12%	/	11µM*
CCC(=O)NC1=C(Nc2ccc(N)cc2)C(=O)c2ccccc2C1=O	2.8µM*	?	14%	27%	/	27µM*
C=CCNc1ccccc1S(=O)(=O)NCc1ccccc1	/	6%	0%	/	/	/
Cc1cccc(C)c1NC(=O)CNC(=O)C(C)N1CCN(c2cccc(Cl)c2)CC1 (stereo not drawn)	-5%	?	0%	1%	/	-1%
N/C(=N\OC(=O)COc1ccc(Cl)cc1Br)c1cccnc1	4µM*	?	-11%	3.2µM*	-1%	2.7µM*
NS(=O)(=O)c1ccc(CNC(=O)CNC(=O)c2ccc(Br)o2)cc1	?	24%	15%	23%	/	5%
CCOC(=O)c1ccccc1NC(=O)Cn1cc(C(=O)c2cccc(OC)c2)c(=O)c2ccc(C)nc21	/	/	/	/	/	-4%
O=C(/C=C/c1ccc2c(c1)OCO2)c1ccccc1	/	/	/	/	1%	/
C/C(=N\NC(=O)c1ccc(CN2CCc3ccccc3C2)cc1)c1ccccc1O	-23%	3.3µM*	6%	-13%	-62%	-19%
COc1ccc(N2CCN(C(=O)COC(=O)c3ccc(OC(F)F)cc3)CC2)cc1	-2%	-14%	1%	-6%	/	0%
Cc1ccc(CN(C(=O)Cn2nnc3ccccc32)C(C(=O)NCc2ccco2)c2ccc(C)o2)cc1 (stereo not drawn)	-2%	23µM*	-8%	-3%	19%	2%
COc1cc(/C=C(\C#N)C(=O)c2c[nH]c3ccccc23)cc(OC)c1O	-4%	-5%	4%	0%	-46%	15µM*
Cc1cc(C)c(S(=O)(=O)c2cccc(Br)c2C)c(=O)[nH]1	-4%	6%	0%	-5%	/	0%
COc1ccc(C(C)=O)cc1COc1ccc(F)cc1	-4%	14%	-2%	-10%	-11%	6%
CCC(C)c1ccc(NC(=O)COC(=O)CCNC(=O)c2ccco2)cc1 (stereo not drawn)	-3%	?	3%	-3%	/	/
CC1CCC(NC(=O)CCS(=O)(=O)c2ccc3c(c2)CC(C)N3C(=O)C2CC2)CC1 (stereo not drawn)	0%	9%	0%	-1%	/	-1%
N#C/C(=C/c1ccccc1Cl)c1nc(-c2cc3ccccc3oc2=O)cs1	/	/	/	/	-6%	-7%
O=C(OCC(=O)N1CCN(c2ccccc2)CC1)c1cc(Cl)ccc1[N+](=O)[O-]	3%	17%	-4%	-3%	/	-1%
CN=Cc1sc2ccccc2c1O	4%	?	1%	1%	-11%	-18%
O=C(CNC(=O)c1ccc(Br)o1)Nc1ccc(N2CCCCCC2)cc1	-1%	12%	3%	-4%	/	?
SMILES	Rab9 promoter act	ELG1 DNA repair	ELG1 genotoxic	NPC1 promoter act	SMN2 splice up	FLuc counter
CCc1cc(=O)oc2cc(OCc3ccc(C(=O)O)o3)ccc12	?	?	17%	?	/	27µM*
CC(=O)Nc1cccc(NC(=O)c2ccc3[nH]c(C)c(C)c3c2)c1	27%	?	8%	1%	/	11µM*
COc1ccc(S(=O)(=O)N2CCC(C(=O)Nc3ccccc3C)CC2)c2cccnc12	15%	18µM*	-12%	9%	-6%	-2%
COC(=O)c1sc(-c2ccc(C(C)(C)C)cc2)cc1NC(=O)COCC(=O)O	17%	0%	7%	19%	/	3.8µM*
COc1ccc(OC)c2c1sc(=NC(=O)c1ccco1)n2C	4%	-19%	?	17%	28%	-2%
COC(=O)N1CCC[C@@]2(CCN(C(=O)Nc3cccc(F)c3)C2)C1	/	/	/	/	3%	/
N#CC(=C1CCCC1)c1nc(-c2ccccc2O)cs1	3.5µM*	?	3.7µM*	2.8µM*	?	1.3µM*
CCCCCn1c(=O)[nH]c2cc(C(=O)N3CCN(c4cccc(C)c4)C(C)C3)ccc2c1=O (stereo not drawn)	/	/	/	/	-27%	-7%
Cc1cc(C(F)(F)F)nc(SCC(=O)c2cccc([N+](=O)[O-])c2)n1	0%	-4%	-2%	2%	-4%	1%
CNC[C@H]1Oc2c(NS(=O)(=O)c3cccs3)cccc2C(=O)N([C@H](C)CO)C[C@@H]1C	/	17%	4%	/	/	/
Cc1ccc(/C=C\c2nccc3c2[nH]c2ccccc23)cc1	?	?	?	?	?	1.7µM*
CC(C)(C)c1csc(NC(=O)c2ccncc2)n1	-6%	?	-5%	-7%	-64%	?
COc1ccc(C(=O)Nc2ccccc2C(=O)NCc2cccnc2)cc1OC	3%	?	-11%	-4%	/	0%
CCSc1ccc(-c2ccco2)nn1	21%	?	10%	22%	24%	?
COc1ccccc1NC(=O)c1cc2cc(Br)ccc2oc1=N	-1%[1.84 µM]	25%	2%	26%	/	4.8µM*
CC(C)c1ccc(C2NC(=O)c3ccccc3O2)cc1 (stereo not drawn)	15%	14%	?	4%	/	9.5µM*
CCOc1nc(NCCO)nc(Nc2ccccc2F)n1	-4%	11%	17%	2%	15%	-2%
O=C(OCCN1CCOCC1)c1ccc(Cl)cc1Cl	-1%	7%	9%	1%	/	24µM*
COc1ccccc1OCC(=O)Nc1nc(C)c(C)s1	4µM*	?	?	2.8µM*	/	8.5µM*
COc1ccc(OC)c(NC(=O)c2cc3sccc3n2C)c1	20%	2%	1%	19%	-1%	12µM*
CCCS(=O)(=O)Nc1cc(-c2cn3cccc(C)c3n2)ccc1C	/	/	/	/	29%	12µM*
CN(C)c1ccc(C(=O)Nc2nc3c(s2)CCCC3)cc1	0.32µM*	?	?	0.45µM*	0.63µM*	0.24µM*
C(=C\c1ccc2ccccc2n1)/c1ccccc1	0.5µM*	?	?	2.8µM*	/	0.076µM*
